# Assay results published in PubChem BioAssay (Tox21).
# Records with an inconclusive call do not appear. Unmarked numbers belong to inactive results. Calls of active or inactive are those of the source. Calls come from the whole dose curve; as a rule, active = well fitted curve in the direction sought with a large enough effect in the repeat runs; inconclusive = weak or mixed curves; inactive = no such curve, though single readings can be large; an effect the other way counts as inactive or inconclusive.
# Test: qHTS assay to identify small molecule agonists of the RXR signaling pathway - cell viability counter screen (AID 1159529); note: nearly all actives have a fitted effect of over 50% in size; note: potency is the fitted concentration of half-maximal effect
# Conditions: RXR-alpha-bla HEK293T viability, CellTiter-Glo, 16 h; series mostly up to 76.8 µM; activity change, negative = cytotoxicity: at the top concentration
# Method in brief: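 RXR-alpha-UAS-bla HEK 293T cells in medium with 2% charcoal-stripped FBS were pre-incubated 5 hr, then compound-treated 16 hr at 37 C. Viability was read by CellTiter-Glo luminescence in the same wells as the beta-lactamase assay, with tetraoctyl ammonium bromide as positive control.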
# % is set by controls: 0 for no effect and ±100 for the full control effect.
Compound,"activity change, negative = cytotoxicity",Potency
Nc1nc(N)c(-c2ccccc2)s1,7.3% [at 35.3 µM],–
COCCCCCCCCOCCC[Si](C)(O[Si](C)(C)C)O[Si](C)(C)C,-4.23%,–
Cc1c(Cn2ccnc2)c2ccccc2n1CCC(=O)O,0.29% [at 35.3 µM],–
CCCCOCCOCCOCCOCCO,-14.3%,–
COc1ccc2[nH]c(S(=O)Cc3ncc(C)c(OC)c3C)nc2n1 (configuration not stated),3.1% [at 35.3 µM],–
CCCCOC(=O)c1ccccc1C(=O)OCC(CC)CCCC (configuration not stated),-19.3%,–
Cc1ccccc1N=Nc1ccc(N=Nc2c(O)ccc3ccccc23)c(C)c1,3.94% [at 35.3 µM],–
O=S(=O)(O)c1ccc(O)c2ncccc12,3.77%,–
CN1CCC[C@@H]1c1cccnc1,9.54% [at 35.3 µM],–
CC1(C)CCC(C)(C)c2cc(NC(=O)c3ccc(C(=O)O)cc3)ccc21,2.9% [at 35.3 µM],–
COc1ccc(OC)c(OC)c1,16.7%,–
Cc1cccc(Oc2ccccc2)c1,–,1900 nM (active)
CCCCCCCCCC=O,-13.6%,–
S=C(S)NCCNC(=S)S,-0.293%,–
CC(C)(C)c1cc(O)c(C(C)(C)C)cc1O,-29%,–
N#CCCNCCC#N,2.48%,–
c1ccc(-c2nc[nH]c2-c2ccccc2)cc1,-0.987% [at 35.3 µM],–
Cn1sccc1=O,–,inactive
CC(C)=CCCC(C)CC=O (configuration not stated),1.27%,–

# Test: qHTS assay to identify small molecule antagonists of the retinoid acid receptor (RAR) signaling pathway - cell viability counter screen (AID 1159551); note: nearly all actives have a fitted effect of over 35% in size
# Conditions: C3RL4 cells viability, ATP luminescence (CellTiter-Glo), 6 h; series mostly up to 92.4 µM; activity change, negative = cytotoxicity: at the top concentration
# Method in brief: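 Seed C3RL4 cells; next day add compound, then retinol to 1 uM final; incubate 6 h at 37 C; add CellTiter-Glo; read luminescence after 30 min at RT.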
row,Compound,"activity change, negative = cytotoxicity"
1,CC(C)c1ccccc1C(C)C,-0.411%
2,CNS(=O)(=O)Cc1ccc2[nH]cc(CCN(C)C)c2c1,-0.35% [at 42.5 µM]
3,CC(=O)SCc1ccco1,-0.0307%
4,CC(=O)[C@@]1(O)CC[C@H]2[C@@H]3C[C@H](C)C4=CC(=O)CC[C@]4(C)[C@H]3CC[C@@]21C,-0.438% [at 42.5 µM]
5,NCc1ccccc1,-0.633%
6,CCOC(=S)SSC(=S)OCC,2.91%
7,CCCC[C@H]1CN(CC2CCOCC2)C(=O)OC12CCN(C1(C)CCN(C(=O)c3c(C)ncnc3C)CC1)CC2,0.121%
8,Cc1ccc(C(N)=O)cc1N,2.77%
9,C=CC(=O)OCCOC(=O)CCC(=O)O,-0.44%
10,Cn1c(NCCN(CCO)CCCc2ccc([N+](=O)[O-])cc2)cc(=O)n(C)c1=O,-0.372% [at 42.5 µM]
11,Oc1ccc(C(O)CNCCCCCCNCC(O)c2ccc(O)c(O)c2)cc1O (configuration not stated),0.157% [at 42.5 µM]
12,CC(=O)N(CC(=O)N(C)C)c1ccccc1,-1.14% [at 42.5 µM]
13,CCOC(=O)CC(C)C,-1.45%
14,CC(C)(C)c1ccc(S)cc1,-0.0135%
15,CC(=O)O[C@H]1C[C@@H]2CC[C@@H]3[C@H](CC[C@@]4(C)[C@H]3C[C@H]([N+]3(C)CCCCC3)[C@@H]4OC(C)=O)[C@@]2(C)C[C@@H]1N1CCCCC1,-0.913% [at 42.5 µM]
16,CCCCCCCCCCCCCCCCCBr,0.698% [at 19 µM]
17,Nc1nc(N)c(-c2ccccc2)s1,-0.309% [at 42.5 µM]

row,Compound,"activity change, negative = cytotoxicity"
1,Cc1c(Cn2ccnc2)c2ccccc2n1CCC(=O)O,1.13% [at 42.5 µM]
2,CCCCOCCOCCOCCOCCO,0.0671%
3,COc1ccc2[nH]c(S(=O)Cc3ncc(C)c(OC)c3C)nc2n1 (configuration not stated),0.216% [at 42.5 µM]
4,CCCCOC(=O)c1ccccc1C(=O)OCC(CC)CCCC (configuration not stated),0.962%
5,Cc1ccccc1N=Nc1ccc(N=Nc2c(O)ccc3ccccc23)c(C)c1,-5.54% [at 42.5 µM]
6,O=S(=O)(O)c1ccc(O)c2ncccc12,4.14%
7,CN1CCC[C@@H]1c1cccnc1,-0.956% [at 42.5 µM]
8,CC1(C)CCC(C)(C)c2cc(NC(=O)c3ccc(C(=O)O)cc3)ccc21,-0.491% [at 42.5 µM]
9,COc1ccc(OC)c(OC)c1,0.69%
10,Cc1cccc(Oc2ccccc2)c1,-7.02%
11,CCCCCCCCCC=O,-0.702%
12,S=C(S)NCCNC(=S)S,2.2%
13,CC(C)(C)c1cc(O)c(C(C)(C)C)cc1O,3.36%
14,N#CCCNCCC#N,1.16%
15,c1ccc(-c2nc[nH]c2-c2ccccc2)cc1,-0.792% [at 42.5 µM]
16,CC(C)=CCCC(C)CC=O (configuration not stated),3.9%
